The values below come from the supplement of paper PMC7156485.

Molecules are shown by their SMILES. ± gives the standard deviation of the averaged measurements.
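Further: TDF denotes transformed human dermal fibroblasts of mesenchymal origin.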

The assay concerns HCC1569. The assay can be described thus: cell number relative to DMSO (% of DMSO); higher = more cells (less growth inhibition / toxicity). The following applies: concentration: 10 µM; 24 h. In short, it runs like this: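 Cell number or H1.0 nuclear intensity appears as percent of the plate control, based on the median of replicates. Measurements came from HCC1569 and TDF cells exposed in triplicate to compounds at 10 µM for 24 h at 37 °C, then imaged in six fields per well at ×10. Positional effects were smoothed out of HCC1569 values.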
For `CCC=CCC=CCC=CCC=CCC=CCCCC(=O)O` [Eicosapentaenoic acid], the cell number is 106 ± 9.9. `NCC1OC(OC2C(CO)OC(OC3C(O)C(N)CC(N)C3OC3OC(CN)C(O)C(O)C3N)C2O)C(N)C(O)C1O` (centres undefined) [Neomycin] returned a cell number of 99.58 ± 0.33. `CCCCCC(O)C=CC1C(O)CC(O)C1CC=CCCCC(=O)O` (stereo not drawn) [8-Epi-prostaglandin F2a] showed a cell number of 102.

For `CCOC(=O)[C@H](CCc1ccccc1)N[C@@H](C)C(=O)N1C(=O)N(C)C[C@H]1C(=O)O.Cl`, the cell number amounted to 107. To `C[Se]CCC(N)C(=O)O` (centres undefined) [Selenomethionine] belongs 100; to `CCCCCCCCCCCCCCCCC(=O)O` [Heptadecanoic acid], 99.9. `CC1CCC2(C(=O)O)CCC3(C)C(=CCC4C5(C)CC(O)C(O)C(C)(CO)C5CCC43C)C2C1C` (centres undefined) [Asiatic acid] returned a cell number of 104. The compound `CCCCOc1ccc(-c2cncc(C(=O)NCc3cccnc3N3CCOCC3)c2)cc1Cl` registered a cell number of 86.9.

As for `Nc1ccc(O)c(C(=O)O)c1` [5-Aminosalicylic acid], the cell number was 107. For `NC(=O)OCC(COC(N)=O)c1ccccc1` [Felbamate] the value was 111 ± 15. The compound `CCN1CCN(c2cc3c(cc2F)c(=O)c(C(=O)O)cn3C2CC2)CC1` [Enrofloxacin] displayed a cell number of 101. To `O=C1CCc2c(ccc3ccccc23)O1` [1,2-dihydro-3H-benzo[f]chromen-3-one] belongs 103. To `CN1CCCC1c1cccnc1` (single isomer, unassigned; (-)) [(-)-Nicotine] belongs 99.2; to `COC(C)(C)CCCC(C)CC=CC(C)=CC(=O)O` (centres undefined) [Methoprene acid], 104; to `O=C(NC(Cc1cc(=O)[nH]c2ccccc12)C(=O)O)c1ccc(Cl)cc1` (centres undefined) [Rebamipide], 104.

In turn, `COC(=O)C(c1ccccc1Cl)N1CCc2sccc2C1` (centres undefined) [Clopidogrel] gave a cell number of 99.8. To `NC(CS(=O)O)C(=O)O` [L-Cysteinesulfinic Acid] belongs 102. For `CN=C(NC#N)NCCSCc1nc[nH]c1C` [Cimetidine] the value was 102 ± 1.8.

In turn, `O=C(O)CCC(=O)c1ccc(-c2ccccc2)cc1` [Fenbufen] returned a cell number of 101. `CC(=O)N[C@@H](CS)C(N)=O` returned a cell number of 109. For `Nc1ccc(C(=O)O)c(O)c1` [4-Aminosalicylic acid] the value was 105; for `CN(C)CCOC(c1ccccc1)c1ccccc1.Cl` [Diphenhydramine.HCl], 106. As to `C=C(C)C1CCC2(CO)CCC3(C)C(CCC4C5(C)CCC(O)C(C)(C)C5CCC43C)C12` (centres undefined) [Betulin], the cell number stood at 107. Compound `O=C(CCCCCCC(=O)Nc1ccccc1)NO` had a cell number of 101. Turning to `CC(CCC(=O)NCCS(=O)(=O)O)C1CCC2C3C(O)CC4CC(O)CCC4(C)C3CC(O)C12C` (centres undefined) [Taurocholic acid], the cell number was 101. To `CCCNCC(O)COc1ccccc1C(=O)CCc1ccccc1.Cl` [(S)-(-)-propafenone hydrochloride] belongs 98.4; to `NC(CO)(CO)CO.O=C(c1ccccc1)c1ccc2n1CCC2C(=O)O` (centres undefined) [Ketorolac tris salt], 101; to `CC1CN(c2c(F)c(N)c3c(=O)c(C(=O)O)cn(C4CC4)c3c2F)CC(C)N1` (centres undefined) [Sparfloxacin], 104. For `C#Cc1cccc(Nc2ncnc3cc(OCCOC)c(OCCOC)cc23)c1` [Erlotinib] the value was 94.8 ± 8; for `CCCCCC=CC=CC(O)CCCCCCCC(=O)O` (racemic), 103; for `COc1cc(/C=C/C(=O)CC(=O)/C=C/c2ccc(O)cc2)ccc1O`, 66.5. On to `CCCCCC=CCC=CCC1OC1CC=CCCCC(=O)O` (centres undefined) [8,9-Epoxyeicosatrienoic acid], for which the cell number came out at 103. For `Nc1[nH]nc2nc3ccccc3nc12` the value was 95. In turn, `CCCC(CCC)C(=O)[O-].[Na+]` [Valproic acid sodium] returned a cell number of 108. To `COc1cc2c3cc1Oc1c(OC)c(OC)cc4c1C(Cc1ccc(O)c(c1)Oc1ccc(cc1)CC3N(C)CC2)N(C)CC4.Cl.Cl` (centres undefined) belongs 90.4. As to `O=C(O)CCCCC1CCSS1` (racemic), the cell number was found to be 104. For `NCCCC(O)(P(=O)([O-])O)P(=O)(O)O` [Alendronate] the value was 106; for `O=C(C=Cc1ccc(O)c(O)c1)OC(Cc1ccc(O)c(O)c1)C(=O)O` (centres undefined) [Rosmarinic acid], 104 ± 2.8; for `CCCCCCCCC=CCCCCCCCCC(=O)O` [10(Z)-Nonadecenoic acid], 102.
